# Source: PubChem BioAssay
# HPGD block = HPGD (human) dehydrogenase inhibition. actives 4.3% (n = 150,000). purified HPGD, NADH fluorescence kinetic, PGE2 substrate. Potency, µM, for inactives: at the highest dose activity change, negative = inhibition, most hits filed as inhibitors
# Target sequence (P15428 whole entry, looked up): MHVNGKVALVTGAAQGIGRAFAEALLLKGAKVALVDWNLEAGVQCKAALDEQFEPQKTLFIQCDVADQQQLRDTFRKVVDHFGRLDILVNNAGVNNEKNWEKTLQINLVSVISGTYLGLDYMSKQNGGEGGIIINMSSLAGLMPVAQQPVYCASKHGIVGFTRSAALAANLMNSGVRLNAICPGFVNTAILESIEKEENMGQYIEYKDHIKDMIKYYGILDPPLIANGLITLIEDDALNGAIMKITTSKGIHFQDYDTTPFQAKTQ
#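 NADH formation kinetics: reaction with 30 uM PGE2 and 1 mM NAD+ (final), 20 nM enzyme, Tris-HCl pH 8 with Tween 20, after 15 min compound preincubation at room temperature. Fluorescence change, last versus first of five reads.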
# ALDH1A1 block = inhibitors of human aldehyde dehydrogenase 1A1 | Potency, µM (titrated, usually from 75.3 µM), inactives show at the top dose activity, negative = inhibition, actives largely listed as inhibitors | AID 1030 | P00352 | Purified ALDH1A1, NADH fluorescence, propionaldehyde substrate | actives 7.3% (n = 220,000);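 further: plate controls were no enzyme wells and a reference inhibitor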
# Target sequence (P00352 whole entry, looked up): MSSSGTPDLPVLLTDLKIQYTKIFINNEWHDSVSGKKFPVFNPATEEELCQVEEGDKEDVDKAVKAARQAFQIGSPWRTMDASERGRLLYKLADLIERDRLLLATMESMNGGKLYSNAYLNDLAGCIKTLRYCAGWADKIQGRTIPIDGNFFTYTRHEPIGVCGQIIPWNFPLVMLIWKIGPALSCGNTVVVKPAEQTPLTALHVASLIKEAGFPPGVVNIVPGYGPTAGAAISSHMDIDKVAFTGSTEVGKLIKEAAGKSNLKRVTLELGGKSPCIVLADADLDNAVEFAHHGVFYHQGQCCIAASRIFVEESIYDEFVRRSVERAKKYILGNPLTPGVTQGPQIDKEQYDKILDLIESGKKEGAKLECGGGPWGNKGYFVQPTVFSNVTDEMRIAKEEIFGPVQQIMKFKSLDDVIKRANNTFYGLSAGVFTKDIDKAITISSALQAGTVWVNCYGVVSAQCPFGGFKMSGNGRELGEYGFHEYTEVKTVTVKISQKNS
# KinaseGlo FLuc = Kinase-Glo luciferase inhibition (counter-screen). actives 0.28% (n = 200,000). Kinase-Glo luciferase, ATP luminescence, 8 min. Potency, µM (doses to about 38.3 µM), for the others: at the highest dose activity change, negative = inhibition, hits mostly inhibitors. Q27757; active means well fitted curve in the direction sought with a large enough effect; inconclusive means small, poorly fitted or top-dose-only effect, or another doubt; inactive means no such curve, though single readings can be large; an effect the other way counts as inactive or inconclusive; further: nearly all actives have a fitted effect of over 60% in size
#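 Kinase-Glo luciferase light output from ATP and luciferin was measured with 10 uM ATP, within the enzyme's linear range. Buffer: 50 mM imidazole pH 7.2, 50 mM KCl, 7 mM MgCl2, 0.01% Tween 20, 0.05% BSA; luminescence read after 8 min at ambient temperature.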
# LMNA splice mod = LMNA splicing modulation. HeLa LMNA splicing GFP/RFP minigene ratio, 48 h. Potency, µM (top dose mostly 46.1 µM), for the others: at the highest dose ratio change, negative = inhibition, most hits filed as inhibitors. AID 1487. actives 0.01% (n = 200,000); active means well fitted inhibition curve with a large enough effect in the signal ratio, with a control signal flat, not every such curve was filed as active; inconclusive means small, poorly fitted or top-dose-only effect, or effect the other way, or a change in a side signal; the % refers to the signal ratio
#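 S3 HeLa cells stably expressing lamin A-EGFP splicing minigene plus DsRed2, 600 cells/well, 48 h compound exposure at 37C. Laser-scanning cytometry; analysed as GFP (500-530 nm)/RFP (575-640 nm) total intensity ratio; 0.5% DMSO vehicle.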
# IMPase Li inh = IMPase inhibition in cells with lithium potentiation. actives 0.35% (n = 210,000). CHO-M1 cells, IP1 TR-FRET (IP-One), carbachol + lithium. AID 1457. Potency, µM (doses to about 59.4 µM), inactives show at the top dose activity, negative = IMPase inhibition, most hits filed as inhibitors; active means well fitted curve in the direction sought with a large enough effect; inconclusive means small, poorly fitted or top-dose-only effect, or another doubt; inactive means no such curve, though single readings can be large; an effect the other way counts as inactive or inconclusive;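 further: IP1 builds up when IMPase is blocked and the TR-FRET signal falls; plate controls were basal vehicle for no effect and high inhibitor control for full effect; nearly all actives have a fitted effect of over 50% in size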
#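 IP1 accumulation measured by competitive TR-FRET in lysed CHO-M1 cells after 30 min compound exposure at 37C, with a small lithium addition to potentiate weak responses. Hill-equation AC50 from ratio and donor-channel data.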
# * marks the source's active call; other numbers are inactive results; ? = inconclusive; nt = no result shown; [ ] = dose if it differs, or a comment. A selection: hits, their analogues and other compounds. The true share with any hit is near 9%. Unless noted, the call rests on the fitted dose curve; in most records, active means well fitted inhibition curve with a large enough effect (not every such curve was filed as active); inconclusive means small, poorly fitted or top-dose-only effect, or another doubt; inactive means no such curve, though single readings can be large or run the other way. Unless noted, on the % scale 0 is the no-effect control and ±100 the full control effect; potency means the concentration at half of the fitted maximal effect.
SMILES,HPGD block,ALDH1A1 block,KinaseGlo FLuc,LMNA splice mod,IMPase Li inh
CCc1ccc(NC(=O)N(CCN2CCOCC2)Cc2ccc3c(c2)CCCN3CC)cc1,?,?,8%,13%,39%[38.3 µM]
N#CC(Sc1ccccn1)c1ccc(Cl)cc1Cl (centres undefined),nt,-11%,-3%,nt,10%
CC/C=C\C/C=C\C/C=C\C/C=C\C/C=C\C/C=C\CCC(=O)NCC(=O)O,-12%,?,3%,nt,7%
CC(C)OC(=O)/C(C#N)=C\c1cccnc1,nt,8.9µM*,5%,-6%[46 µM],3%
O=C(CC1CCCCC1)NCC1CCCO1 (centres undefined),14µM*,-3%,1%,2%,0%[38.3 µM]
Cc1ccccc1C(=O)NC(=S)Nc1ccc(S(=O)(=O)N2CCN(C)CC2)cc1,?,10µM*,-4%,-5%,22%[38.3 µM]
CC1(C)CC(=O)C(N=Nc2ccc(OC(F)F)cc2)=C(O)C1,nt,1.4µM*,-1%,-14%[46 µM],7%
COc1cccc(C(=O)N2CCN(Cc3cccc(F)c3)CC2)c1,-1%,18µM*,-3%,0%,20%[38.3 µM]
COc1ccc(NS(=O)(=O)CC23CCC(CC2=O)C3(C)C)cc1 (centres undefined),-14%,7.9µM*,2%,6%,5%[38.3 µM]
CCOC(=O)C1CCN(C(=O)CCCN2C(=O)c3ccccc3C2=O)CC1,-11%,?,-3%,-8%,4%
O=C(Nc1nnc(-c2ccc(F)cc2)s1)C1CCN(S(=O)(=O)c2ccc(Cl)cc2)CC1,-1%,1%,-3%,-4%,7.9µM*
COc1ccc2cc(CN(CC3CCCO3)C(=S)NCc3ccco3)c(=O)[nH]c2c1 (centres undefined),nt,3.5µM*,-1%,nt,14%
O=C(C1=C(O)C(=O)N(c2ncccn2)C1c1ccc(Cl)c(Cl)c1)c1ccco1 (centres undefined),?,7.9µM*,5%,25%,?
Cc1ccc(S(=O)(=O)/N=C(/Nc2ccc3[nH]c(=O)[nH]c3c2)c2ccc(F)cc2)cc1,nt,8.9µM*,0%,?,3%
O=C1CC(=O)N(Cc2ccco2)C(=O)N1,-2%,-7%,4%,-4%,-3%
CCC(=O)N1CCc2cc(S(=O)(=O)NCCN3CCC(C)CC3)ccc21,-1%,-3%,0%,-1%,22%[38.3 µM]
c1ccc(OCCN2CCN(Cc3nc(-c4ccc5c(c4)OCO5)no3)CC2)cc1,nt,-9%,-1%,nt,11%
Cc1cc(-c2csc(NC(=O)c3ccccc3C(F)(F)F)n2)c(C)n1Cc1ccccc1,nt,1%,nt,-12%,nt
CCc1nc(SCc2cccnc2)[nH]c(=O)c1C,25µM*,13%,1%,1%,5%[38.3 µM]
Cn1ccnc1SCC(=O)Nc1sccc1C#N,-15%,25µM*,-3%,2%,-2%[38.3 µM]
CC1(C)CC(N(Cc2ccco2)C(=O)Cc2ccccc2)CCO1 (centres undefined),-7%,1%,-3%,-4%,-5%[38.3 µM]
CC(=O)c1ccc(NC(=O)C(C)NCc2ccccc2Cl)cc1 (centres undefined),nt,-1%,1%,nt,-3%
COc1cccc(NC(=O)NC2(C(F)(F)F)Oc3ccccc3O2)c1,-27%,35µM*,2%,?,11%
CCOC(=O)C1(CC2CCCCO2)CCN(S(=O)(=O)c2ccc(OC)cc2)CC1 (centres undefined),nt,-9%,0%,nt,-1%
CC(=O)N1CCc2c(sc(NC(=O)c3ccc([N+](=O)[O-])o3)c2C#N)C1,nt,3.2µM*,-20%,?,34%
SMILES,HPGD block,ALDH1A1 block,KinaseGlo FLuc,LMNA splice mod,IMPase Li inh
Cc1ccc(N2CC(C(=O)NCCS(=O)(=O)N3CCN(c4ccc(F)cc4)CC3)CC2=O)cc1 (centres undefined),nt,nt,nt,2%[46 µM],nt
COC(=O)N1C(c2ccccc2)=Cc2ccccc2C1C1(C(=O)OC)CCCC1=O (centres undefined),-7%,-4%,0%,-4%[9.22 µM],6%
CCN(CC(=O)Nc1ccccc1Br)Cc1nc2ccccc2c(=O)[nH]1,-4%,9%,-1%,9%,-2%[38.3 µM]
COCCn1c(N)c(C(=O)NS(=O)(=O)c2ccc(C)cc2)c(=O)[nH]c1=O,nt,16µM*,-1%,nt,-4%
CCOC(=O)C1CCN(c2ccc([N+](=O)[O-])cc2)CC1,nt,-11%,-3%,1%[46 µM],6%
COCCn1c(SCC(=O)Nc2sccc2C(N)=O)nnc1-c1ccncc1,nt,8%,10%,7%[46 µM],6%
Nc1nc(-c2ccccc2)cs1,-8%,?,18%,10%,-21%
CN1CCN(c2ccc([N+](=O)[O-])cc2/C=N/NC(=O)c2cccc([N+](=O)[O-])c2)CC1,-17%,20µM*,1%,-7%,14%
O=C(Nc1nc2ccccc2s1)C1CC(=O)N(c2ccc(Br)cc2)C1 (centres undefined),-17%,-9%,-3%,-8%,26%[38.3 µM]
O=C(COC(=O)c1cccc([N+](=O)[O-])c1)c1ccc(OCc2ccccc2)cc1,-9%,14µM*,0%,-6%,11%
N/C(=N\OC(=O)COc1ccc2ccccc2c1Br)c1ccncc1,nt,-2%,0%,-19%[46 µM],?
O=S(=O)(c1cccc2nsnc12)N1CCN(c2ccc(F)cc2)CC1,nt,-4%,0%,3%[9.22 µM],9%
CCOc1ccc(OCC)c(Nc2cc(C)nc3nc(C)nn23)c1,0.5µM*,3%,11%,-11%,4%
O=C(CSc1nc2ccsc2c(=O)n1Cc1ccccc1F)NCc1ccccc1Cl,nt,nt,nt,4%[46 µM],nt
O=C(O)CCn1c(SCc2ccccc2)nc2ccccc21,-12%,5%,-2%,16%,10%[38.3 µM]
Cn1cccc1C(=O)N1CCC2(CCN(C(=O)Nc3ccccc3)CC2)CC1,-8%,3%,0%,nt,6%
Cc1ccc2c3c(c(SCC(=O)Nc4nccs4)nc2c1)CCCC3,-4%,8%,4%,4%[0.0737 µM],-1%[38.3 µM]
CC(C)(C)c1ccc(OCc2ccc(C(=O)N3CCOCC3)o2)cc1,nt,-1%,-1%,nt,10%
CC(=O)C(=Cc1ccc(O)cc1)C(C)=O,nt,7.1µM*,nt,-5%[46 µM],nt
Cc1[nH]nc2c1C(c1ccsc1C)C(C#N)=C(N)O2 (centres undefined),-9%,-8%,7%,-6%,27%[38.3 µM]
COc1ccc(N2C(=O)CC(Sc3nnc(-c4ccccc4)o3)C2=O)cc1 (centres undefined),22µM*,1.8µM*,15%,2%,8.9µM*
O=C(CSc1nc2cc(Cl)ccc2o1)c1cccs1,14µM*,-2%,-5%,0%,4%[38.3 µM]
O=C(NCc1ccco1)c1cc2nc(C3CC3)cc(C(F)(F)F)n2n1,18µM*,?,6%,?,-18%[38.3 µM]
CCN(CC)S(=O)(=O)c1ccc(Cl)c(C(=O)Oc2cccnc2)c1,-26%,14µM*,0%,7%,20%[38.3 µM]
O=C(NCCc1ccccc1)C1CCC(CNS(=O)(=O)c2ccc(Cl)cc2)CC1 (centres undefined),nt,nt,nt,16%[46 µM],nt
COc1ccccc1CNc1ncnc2c1c(-c1ccccc1)cn2-c1cccc(C)c1,nt,nt,nt,-11%[46 µM],nt
COc1ccccc1CN1CC2(CCN(S(C)(=O)=O)CC2)C1,-3%,3%,-3%,nt,9%
